Source: PubChem BioAssay
Compounds with a hit are over-represented: about 3.2% of the library has one in this group of screens.
PK Bst: Pyruvate Kinase; purified pyruvate kinase, luminescence ATP production; ribose 5-phosphate activator present at AC10; Potency, µM; hit rate 1.2% among 51,000; AID 361, 2006; in the data active = potency below about 11 µM; inconclusive = mostly about 12 µM to 25 µM;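 the screen sought inhibitors and activators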;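 also: scaled between full activation by ribose 5 phosphate and full inhibition by luteolin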
GBA mod: Glucocerebrosidase; Lysosomal acid glucosylceramidase (Homo sapiens), P04062; purified enzyme, resorufin glucoside fluorescence (screen aimed at inhibitors), 20 min; Potency, µM; hit rate 1.1% among 48,000; AID 360, 2006; in the data active = potency below about 15 µM; inconclusive = mostly about 16 µM to 33 µM;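 also: the screen sought inhibitors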
Target sequence (P04062 whole entry, looked up): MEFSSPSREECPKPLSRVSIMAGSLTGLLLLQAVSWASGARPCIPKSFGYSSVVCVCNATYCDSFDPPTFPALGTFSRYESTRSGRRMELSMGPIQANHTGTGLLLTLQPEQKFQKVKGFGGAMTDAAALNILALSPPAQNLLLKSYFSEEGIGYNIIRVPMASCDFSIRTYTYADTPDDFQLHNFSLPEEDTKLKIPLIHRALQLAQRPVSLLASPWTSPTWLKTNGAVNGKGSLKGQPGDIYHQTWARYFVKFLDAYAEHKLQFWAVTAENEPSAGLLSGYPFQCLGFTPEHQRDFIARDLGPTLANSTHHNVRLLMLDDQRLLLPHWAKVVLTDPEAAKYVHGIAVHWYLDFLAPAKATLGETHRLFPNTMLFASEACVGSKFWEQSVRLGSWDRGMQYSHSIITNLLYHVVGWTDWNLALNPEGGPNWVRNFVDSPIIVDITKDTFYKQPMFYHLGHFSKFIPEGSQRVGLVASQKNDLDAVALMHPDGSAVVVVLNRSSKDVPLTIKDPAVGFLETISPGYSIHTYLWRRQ
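Normal human glucocerebrosidase (0.2 nM final) was assayed with resorufin β-D-glucopyranoside (30 uM final) in 50mM citric acid/KH2PO4, 10mM sodium taurocholate, 0.01% tween-20, pH 5.9. Compounds were titrated; fluorescence (Ex 548, Em 600) read after 20 min at RT.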
Luciferase inh: qHTS Assay for Inhibitors of Firefly Luciferase. purified firefly luciferase, luminescence, 8 min. Luciferin 4-monooxygenase (Photinus pyralis), P08659. Potency, µM (titrated, usually from 57.1 µM), inactives show at the highest dose activity change, negative = inhibition, most hits filed as inhibitors. hit rate 2.2% among 72,000. AID 411, 2009; active = well fitted inhibition curve with a large enough effect; inconclusive = small, poorly fitted or top-dose-only effect; also: % is scaled to controls: 0 for no effect and ±100 for the full control effect; nearly all actives have a fitted effect of over 40% in size
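Here, luciferase activity is measured as luminescence following an 8 min room-temperature reaction at 10 uM ATP, pH 7.2. Every library sample is titrated.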
An asterisk follows results filed as active; i = inactive; ? = inconclusive; . = no result given; [ ] = another dose, or the depositor's remark. Potency is read from the fitted curve at half-maximal effect.

SMILES	PK Bst	GBA mod	Luciferase inh
COc1ccc(NC(=O)N2CCn3c2nc2ccccc23)cc1	5.6*	>77	-4%
CCN1CCc2nc(NC(=O)c3ccc4c(c3)OCCO4)sc2C1	.	>77	16µM*
Cc1noc(C)c1S(=O)(=O)Nc1ccc(C(=O)NC2CCCCC2C)cc1 (stereo not drawn)	>57	?	3%
COc1ccc(Cl)cc1C(=O)Nc1ccc(NC(=O)c2ccco2)cc1	.	.	2%
CCN(CC)S(=O)(=O)c1ccc(Nc2cc(C)nc3ncnn23)cc1	>57	>77	-2%
CN(C)c1ccc(/C=N/n2ncc3ccccc32)cc1	1.9*	?	4µM*
O=c1nc2n(c3c1oc1ccccc13)Cc1ccccc1-2	i	?	2%
Nc1ccc(C23CC4CC(CC(O)(C4)C2)C3)cc1	9.1*	>77	-22%
CCN1CCC[C@H]1CNC(=O)c1c(O)c(Cl)cc(Cl)c1OC	.	.	13µM*
Cc1ccc2[nH]c3c(c2c1)CCC3=O	>57	>77	-2%
Cc1onc(-c2c(F)cccc2Cl)c1C(=O)Nc1nc2c(s1)CCCC2	>57	?	0%
COc1ccc(C(=O)N2CCC3(CCN(Cc4cc(C(F)(F)F)cc(C(F)(F)F)c4)CC3)CC2)cc1	.	.	4%[11.4 µM]
O=C(/C=C\c1ccccc1)c1ccccc1O	.	.	-7%[11.4 µM]
NC[C@@H](O)CSCc1ccc(Cl)cc1	.	.	1%[11.4 µM]
CCOC(=O)CNc1c(-c2ccc(O)cc2)nc2ccc(Cl)cn12	.	4.1*	?
Cc1ccc(-c2noc(CCC(=O)NCCN3CCc4ccccc4C3)n2)cc1	>57	15*	-2%
O=C1OCCC1Sc1nnc(-c2ccc(Br)cc2)o1 (stereo not drawn)	.	>77	16µM*
CCn1ccc(C(=O)Oc2ccc(C(C)C)cc2)n1	i	>77	13µM*
O=c1c(-c2ccc(F)cc2)nc2cnc(N3CCNCC3)nc2n1-c1ccccc1	.	.	-2%[11.4 µM]
O=c1cnc2cnc(OCc3ccccc3)nc2n1Cc1ccc(F)cc1	.	.	-3%[11.4 µM]
Cc1cc(NC(=O)c2ccccc2NS(=O)(=O)c2c(C)c(C)cc(C)c2C)no1	>57	>77	4%
COc1cc2c3cc1Oc1cc(ccc1O)C[C@@H]1c4c(cc(OC)c(O)c4Oc4ccc(cc4)C[C@H]3[N+](C)(C)CC2)CC[N+]1(C)C	.	.	3%[11.4 µM]
COc1ccc2[nH]cc(CCNc3ccnc(-c4ccc5c(c4)OCO5)n3)c2c1	.	.	0%[2.29 µM]
Cc1cc(-c2ccc(Cl)cc2)n2nc(N)nc2n1	?	>77	0%
Cc1cc(C)c2c(CN3CCN(CCO)CC3)cc(=O)oc2c1	>57	5.5*	-3%
SMILES	PK Bst	GBA mod	Luciferase inh
CCC(=C(CC)c1ccc(O)cc1)c1ccc(O)cc1	.	.	1%[25.5 µM]
C=CCNc1oc(-c2cccc3ccccc23)nc1C#N	>57	>77	-13%
Cc1noc(C)c1COC(=O)c1cc(=O)[nH]c2ccccc12	>57	>77	7%
O=C(Nc1cccc(-c2cn3cccnc3n2)c1)c1ccc(Br)o1	>57	6.6*	-4%
CCc1nc2ccccc2c(C(=O)OC2CCOC2=O)c1C (stereo not drawn)	>57	?	3%
CC(C)(C)NC[C@@H](O)COc1ccccc1C1CCCC1	.	.	-5%[25.5 µM]
C#C[C@@]1(O)CC[C@H]2[C@H]3CCC4=Cc5oncc5C[C@]4(C)[C@@H]3CC[C@@]21C	.	.	-1%
CN(C)C(=O)CCc1nc(-c2ccc(C(C)(C)C)cc2)no1	>57	>77	2%
CCN(CC(=O)Nc1ccc2c(c1)OCCO2)CC(=O)Nc1cc(C)on1	>57	>77	1%
CCOC(=O)C1CCN(c2ncnc3c2oc2ccc(Cl)cc23)CC1	?	13*	2%
CCc1nnc(NC(=O)CCC(=O)N2CCN(Cc3ccccc3)CC2)s1	.	>77	13µM*
Cc1cc(Cl)ccc1Nc1sc(C(=O)c2cc3cc(Cl)ccc3o2)c(N)c1C#N	.	.	2%[11.4 µM]
O=C(Nc1ccccc1)N1CCn2c1nc1ccccc12	9.7*	>77	-9%
COc1ccc(CNc2nc(-c3cccc(NS(C)(=O)=O)c3)nc3ccccc23)c(OC)c1	.	.	-6%[2.29 µM]
CN(c1ccccc1C(=O)Nc1ccc2c(c1)OCO2)S(C)(=O)=O	>57	>77	-1%
CCN1C(=O)[C@H]2[C@H]3[C@H](O)[C@H](O)C/C(=N/O[C@@H]4O[C@@H](COC(C)=O)[C@@H](OC(C)=O)[C@@H](OC(C)=O)[C@H]4OC(C)=O)[C@H]3CC[C@@H]2C1=O	.	.	-5%[11.4 µM]
Cc1cc(C)c2c(N)c(C(=O)Nc3nccs3)sc2n1	.	.	0.5µM*
CN(C)c1nc(N)nc(Nc2ccccc2C#N)n1	.	.	-2%
Clc1ccc2c(N3CCC(CCC4CCN(c5ncnc6cc(Cl)ccc56)CC4)CC3)ncnc2c1	.	.	-1%[11.4 µM]
COc1cc(CC(=O)N2CCc3ccccc32)cc(OC)c1OC	>57	>77	2%
N#Cc1ccc(CN2CCCC3(CCN(C(=O)c4csnn4)CC3)C2)cc1	.	.	0%[11.4 µM]
C#CCOC(=O)[C@H](N)CC(N)=O	.	.	0%[11.4 µM]
Cc1cc(NC(=O)c2ccc(NC(=O)C(C)Oc3ccccc3)cc2)no1 (stereo not drawn)	>57	1.9*	1%
Cc1cccc(CNc2nc(-c3ccc(C(=O)N(C)C)cc3)nc3ccccc23)c1	.	.	-2%[2.29 µM]
